Assay results taken from PubChem BioAssay (NCI).
About 83,000 compounds went through this panel and 20% of them were active in at least one assay; those are over-represented in the sample as a whole.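 For each line, cells grew in 96-well plates with the test compound present at a single concentration for 48 hours.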 Values without a mark were called inactive. Activity calls are given as the source filed them. Rule for the calls: active = growth percent below 10; inactive = the rest.

What was measured:
Experiment in all cases: NCI-60 one-dose screen, 48 h (100 = growth as untreated, 0 = no growth, -100 = all killed)
Settings in all cases: 10 µM unless noted
[1] = test system: NCI-H23 lung
[2] = test system: NCI-H226 lung
[3] = test system: NCI-H322M lung
[4] = test system: HOP-62 NSCLC
[5] = test system: HOP-92 NSCLC
[6] = test system: NCI-H522 lung
[7] = test system: A549/ATCC NSCLC
[8] = test system: 786-0 renal
[9] = test system: COLO 205 colon
[10] = test system: DU-145 prostate
[11] = test system: K-562 leukemia
[12] = test system: MALME-3M melanoma
[13] = test system: MDA-MB-231 breast
[14] = test system: RXF 393 renal
[15] = test system: SF-268 CNS
[16] = test system: SF-295 CNS
[17] = test system: SF-539 CNS
[18] = test system: UACC-257 melanoma
[19] = test system: M14 melanoma
[20] = test system: NCI-H460 lung

Compound	growth [1]	growth [2]	growth [3]	growth [4]	growth [5]	growth [6]	growth [7]	growth [8]	growth [9]	growth [10]	growth [11]	growth [12]	growth [13]	growth [14]	growth [15]	growth [16]	growth [17]	growth [18]	growth [19]	growth [20]
Nc1ccc([N+](=O)[O-])cc1N=C/C=C/c1ccccc1	76.9%	72%	87.8%	88%	82.2%	10.8%	72.7%	78.6%	65.5%	77.4%	29.5%	138%	47.6%	85.1%	51.4%	109%	79%	86.5%	68.4%	
O=C(CSc1nnc2sc(Nc3cccc(Cl)c3)nn12)c1ccc(F)cc1	80.3%	95.9%	91.5%	97.7%			87.1%	91.4%	92.6%	104%	90.6%	116%	79.7%	102%	101%	97.2%	102%	102%	96%	95.8%
O=C1CC2C=CCN2C=C1NC(=O)C1CCCCC1 (configuration not stated)	97.4%	104%	100%	102%	115%	89.7%	97.5%	99.5%	105%	98.9%	99.9%	78%	108%	104%	95.5%	98.5%	98.4%	97.8%	114%	
CCCCCCCCCCCCCCCCCCOc1ccccc1CC(=O)NCC[N+]1(C)CCOCC1	67.8%	69.2%	65.2%	53%	-2.9% (active)	30.8%	55.6%	2.4% (active)	37.6%	65.5%	15.7%	58.9%	54.1%	-39.4% (active)	41.5%	62.8%	54.5%	99.4%	69.6%	
C=CCn1c(SCC(=O)Nc2ccc(C(=O)/C=C/c3cc(OC)c(OC)c(OC)c3)cc2)nnc1-c1cc(-c2ccc(OC)cc2)nc2ccccc12	93.4%	94%	97.5%	96.5%	77.4%	86.3%	98.1%	88.7%	104%	96.5%	83.1%	95.3%	76.8%	89.5%	91.4%	106%	90.9%	100%	107%	
CCOC(=O)c1cn2ncnc(Oc3ccc(NC(=O)NC4CC4)c(F)c3)c2c1C	90.4%	78.6%	105%	95.2%	132%	90.2%	102%	106%	113%	110%	88.6%	107%	99.3%	97.2%	95%	98.5%	85%	107%	109%	
COc1ccc(C2CC(c3ccc(Nc4nc(Nc5ccc(F)cc5)nc(Nc5ccc(F)cc5)n4)cc3)=NN2C(C)=O)cc1 (configuration not stated)	75.7%	106%	87.5%	96.7%	-13.6% (active)	83.1%	82.5%	82%	111%	115%	83.1%	78.1%	122%	94.4%	103%	81.2%	92.1%	111%	100%	
N=C(N)c1ccc(-c2ccc(-c3ccc(Cl)cc3)o2)o1	29%	82.7%	26.2%	52.4%	39.5%	-2.55% (active)	-64.6% (active)	1.68% (active)	-78.6% (active)	-80.4% (active)	-60% (active)	90.6%	-60.2% (active)	40.4%	17.9%	27.4%	74.1%	53.4%	19.7%	
O=S(=O)(c1ccccc1)N1CCCN(c2nc(-c3ccccc3)nc3nc(-c4ccccc4)oc23)CC1	107%	109%	96%	104%	105%	98.5%	105%	102%	116%	119%	110%	105%	108%	115%	111%	105%	104%	109%	109%	
N#C/C(=C\c1ccc(Cl)cc1Cl)C(=O)Nc1ncc(Cc2ccc(Cl)c(Cl)c2)s1	91.8%	93.4%	76.4%	82.9%		79.1%	89.3%	93.2%	112%	99.3%	25.5%	93%	97.1%	113%	84%	89.9%	85.6%	93.2%	53.8%	
Cc1nc2sc(C(=O)Nc3ccc(Cl)cc3)c(N)c2cc1C(O)c1ccccc1 (configuration not stated)	42.6%	57%	57.6%	45.1%	44.8%	33.2%	42.1%	46.5%	29.6%	34.7%	9.79% (active)	44.1%	52.2%	47.3%	54.2%	44.5%	37.7%	46.1%	19.7%	
Cc1ccccc1CNc1c2ccccc2nc2ccccc12	23.4%	31.5%	29%	28.1%	-1.03% (active)	50%	19.7%	24.3%	-18.5% (active)	30.6%	5.04% (active)	15.2%	39.9%	7.78% (active)	42.9%	29.5%	3.3% (active)	32.7%	13.1%	
CCN=C1C=CC(=C(c2ccc(N(C)C)cc2)c2ccc(N(C)C)cc2)c2ccccc21	-5.87% (active)	-7.49% (active)	-30.1% (active)	-55.5% (active)	-21.5% (active)	-36.8% (active)	1.14% (active)	-11% (active)	-79% (active)	1.96% (active)	10.9%	-48.4% (active)	-12% (active)	-29.2% (active)	-8.78% (active)	-37.5% (active)	-57.4% (active)	-10.1% (active)	-42.2% (active)	
COc1ccc2nc(Cl)c(/C=C/C(=O)c3ccc(NC(=O)CSc4nnc(-c5ccc(Cl)c(Cl)c5)n4-c4ccccc4)cc3)cc2c1	96.5%	96.8%	93.6%	83.2%	67.8%	74.1%	69.7%	92.3%	101%	98.2%	87.2%	92.3%	89.3%	91.8%	89.1%	94%	105%	81.1%	91.7%	
C=CCCC(=O)N1C=CC(=O)[C@H](O)[C@@H]1/C=C/c1ccccc1	52.8% [100 µM]	26.8% [100 µM]	59% [100 µM]	35.3% [100 µM]			52% [100 µM]	14.2% [100 µM]	34% [100 µM]	35.7% [100 µM]	26.3% [100 µM]	89.3% [100 µM]	52.3% [100 µM]	78.9% [100 µM]	35.9% [100 µM]	33.4% [100 µM]	19.2% [100 µM]	64.9% [100 µM]	-19.8% [100 µM] (active)	15.2% [100 µM]
COc1ccccc1NC(=O)c1ccc(/C=C/C(=O)c2nccn2C)cc1	-35.7% (active)	24.6%	-93.4% (active)	-49.5% (active)	-24.3% (active)	-44.8% (active)	-0.305% (active)	-48.4% (active)	-53.1% (active)	-88.2% (active)	2.11% (active)	-19.9% (active)	-27% (active)	-71.1% (active)	-61.3% (active)	-87.8% (active)	-90.6% (active)	-2.34% (active)	-61.2% (active)	
C[C@@H]1O[C@@H](O[C@@H]2C[C@H](c3ccc4c(c3O)C(=O)C3=C(C4=O)[C@@]4(O)C(=O)C[C@](C)(O)C[C@@]4(O)C=C3)O[C@H](C)[C@H]2O)C[C@H](O)[C@@H]1O	93.2%	101%	108%	107%	120%	82.8%	94.7%	101%	96.9%	104%	91.3%	90.7%	102%	106%	91.1%	108%	101%	101%	98.4%	
O=C(NCc1ccc2c(c1)OCO2)NCC1CCCC(CNC(=O)NCc2ccc3c(c2)OCO3)C1 (configuration not stated)	99.7%	100%	108%	102%	103%	89.4%	96.9%	97.6%	119%	108%	95.3%	108%	96.4%	106%	97.7%	101%	103%	104%	109%	
CN(C)c1ccc(/C=C/C(=O)c2ccccc2)cc1	97.8%	99.9%	98.4%	81%	88%	60.3%	65.4%	88.8%	93.7%	95.9%	32%	82.5%	103%	93.8%	89.7%	92.7%	89.3%	62.9%	76%	
CC(C)CCC[C@@H](C)C1CCC2C3CCC4=C/C(=N/OCCN(C)C)CC[C@]4(C)C3CC[C@@]21C (some centres not stated)	84.7%	95.8%	79.9%	80.5%	50%	66.3%	77.7%	76%	98%	91.7%	73.6%	91.2%	89.4%	91.6%	65.9%	68.4%	93.2%	97.5%	93.3%	
O=C(Nc1ccccc1O)c1ccccc1Nc1ccnc(C(F)(F)F)c1	94.5%	70.4%	114%	99.5%	88%		114%	104%	148%	104%	86.2%	112%	82.5%	108%	113%	107%	89.1%	106%	98.6%	
CCCNc1nc2ccccc2c2c(=O)c3cccc(Cl)c3sc12	74.1%	84.9%	89.6%	88.3%	89.5%	82.3%	94%	110%	94.7%	98.2%	86%	81.9%	105%	98.5%	101%	98.8%	110%	107%	101%	
Cc1[nH]c(/C=C/C(=O)c2ccc(C(F)(F)F)c(F)c2)c(C)c1C(=O)NCC(C)C	101%	98.2%	101%	87.7%			95.4%	103%	113%	101%	101%	96.6%	99.4%	93.8%	95.8%	90.9%	96%	99.2%	104%	101%
